aSyn UTR act = Activators working through SNCA 5'UTR binding (MLPCN). activity score, % (tested at 7.5 µM), hits read low. actives 7.1% (n = 300,000). alpha-synuclein 5'UTR reporter, activators screen; in the data active means activity score below about -60%
Large screens that a line does not name were inactive. The list is a sample of the results.

COc1cc2cc(-c3ccc(O)cc3O)nc(C)c2cc1OC	aSyn UTR act -116
CC(=O)OCCc1c2ccccc2c(CCCN(C)C)c2ccccc12	none
NC(=O)CSc1nc(C2CC2)nc2sc3c(c12)CCCC3	aSyn UTR act -109
COc1cc(C(=O)N/N=C/c2cn(Cc3ccccc3)c3ccccc23)ccc1O	none
Cc1ccc(C(=O)N/C(=C\c2ccc(-c3ccc(Br)cc3)o2)C(=O)NCCCN(C)C)cc1	none
Cc1ccc2nc(-c3ccc(NC(=O)CN4C(=O)NC(C)(c5ccc(OC(F)F)cc5)C4=O)cc3)sc2c1 (configuration not stated)	aSyn UTR act -136.3
O=C(NCCc1cccc(Cl)c1)c1cccs1	aSyn UTR act -115
O=[N+]([O-])c1cccc(-c2nnc(SCc3cccnc3)o2)c1	aSyn UTR act -62
O=C(O)c1ccccc1C(=O)NNc1cccc(Cl)n1	aSyn UTR act -108
CC(=O)C(Sc1nc(N2CCOCC2)nc(N2CCOCC2)n1)C(=O)Nc1ccccc1 (configuration not stated)	aSyn UTR act -66
C=CCOc1ccc(C(=O)Nc2ccc(OCC)cc2)cc1	aSyn UTR act -70
O=c1c2ccccc2oc2nc(-c3ccco3)n(-c3ccccc3)c(=O)c12	aSyn UTR act -251.2
COCCCN1CN=C(Nc2nc3ccccc3o2)NC1	aSyn UTR act -81.7
Nc1c(C(=O)N2CCCC2)sc2nc(-c3ccccc3)ccc12	aSyn UTR act -190
CCN(CC)c1ccc(NC(=O)Nc2ccccc2C(F)(F)F)cc1	aSyn UTR act -80
O=C(NCc1ccco1)c1cc2c(s1)CCCCC2	aSyn UTR act -218
COc1ccc2nc(/N=C/c3c(C)[nH]n(-c4ccc(C)cc4)c3=O)sc2c1	aSyn UTR act -73.3
Cc1ccc(S(=O)(=O)CC(=O)c2ccc3c(c2)OCCO3)cc1	aSyn UTR act -69.7
Cc1ccc(C(=O)c2cc([N+](=O)[O-])ccc2N2CCCCC2)c(C)c1	none
Oc1ccc(N=Nc2ccccc2)cc1	aSyn UTR act -145
CNc1nc(-c2ccc(Cl)cc2)cs1	aSyn UTR act -204
Cc1ccccc1OCc1nc(-c2cccnc2)no1	aSyn UTR act -70.6
Cc1cccc(N2CSC3=C(C#N)C(c4ccc(C)o4)CC(=O)N3C2)c1 (configuration not stated)	aSyn UTR act -85.5
Cc1cc(C)nc(NC(=O)c2c(F)c(F)c(F)c(C(=O)Nc3cc(C)cc(C)n3)c2F)c1	aSyn UTR act -70
O=C(CSc1ncccn1)NCc1cccc(Cl)c1	aSyn UTR act -65.2
CC(=O)c1sc(NC(=O)c2ccc(Br)o2)nc1C	aSyn UTR act -76.5
COc1ccc2c(c1)CCc1c-2n[nH]c1C(=O)NCCC(C)C	aSyn UTR act -71.3
CC1(C)CCCN(Cc2c(O)ccc3c(=O)c(-c4nc5ccccc5s4)c(N)oc23)C1	aSyn UTR act -125
CCN(CC)CCN1C(=O)C(=O)/C(=C(/O)c2ccc(OC(C)C)cc2)C1c1cccs1 (configuration not stated)	aSyn UTR act -122
Cc1cnc(NC(=O)C2CCC(C(C)(C)C)CC2)s1 (configuration not stated)	aSyn UTR act -64
CC1CCc2c(sc(NC(=S)NC(=O)c3ccccc3)c2C#N)C1 (configuration not stated)	aSyn UTR act -74.3
COc1ccccc1-c1cc(C(=O)NC(C)C)no1	aSyn UTR act -265
CC(/C=C1\SC(=Nc2cccnc2)NC1=O)=C\c1ccccc1	aSyn UTR act -113
Cc1ccc(Oc2cc(C)nc(-c3ccccc3O)n2)cc1	aSyn UTR act -69
Cc1ccc2nc(NC(=O)c3ccccn3)sc2c1	none
COc1ccc(/C=N/NC(=O)COc2ccccc2-c2ccccc2)cc1	none
COc1ccc2c(c1)CC/C2=N\OC(=O)c1ccccc1OC	aSyn UTR act -65.1
O=C(N/N=C/c1ccccc1C(F)(F)F)c1ccc(O)cc1	aSyn UTR act -134.8
O=C(N/N=C/c1cc2c(cc1Br)OCO2)c1ccccn1	aSyn UTR act -186
CN1CCc2c(sc(NC(=O)C3COc4ccccc4O3)c2C(N)=O)C1 (configuration not stated)	aSyn UTR act -116.8
COC(=O)c1cc(=O)n(Cc2ccc3c(c2)OCO3)c(=Nc2ccc(F)c(Cl)c2)s1	aSyn UTR act -66
O=C(COc1ccccc1)Nc1nccs1	aSyn UTR act -99.9
Cc1cc(C)c2nc(N3CCN(C(=O)c4ccco4)CC3)sc2c1	aSyn UTR act -115
Cc1ccnc(NC(=O)c2sc3cc(Cl)ccc3c2Cl)c1	aSyn UTR act -140
CCCCC(=O)N1CCCC(c2nc(-c3cccc(OC)c3)no2)C1 (configuration not stated)	aSyn UTR act -141
O=C(N/N=C/c1sc2ccccc2c1O)c1ccccc1	none
COc1cccc(-c2noc(-c3cccnc3)n2)c1	aSyn UTR act -152.5
COc1cc(C(=S)N2CCCC2)ccc1OS(=O)(=O)c1ccc(NC(C)=O)cc1	aSyn UTR act -64
OCc1ccc(N=Nc2ccccc2)cc1	aSyn UTR act -84
Cc1cc(=O)oc2cc(NC(=O)C3CCCC3)ccc12	aSyn UTR act -85
COc1cc(NC2CCCCC2O)c2nc(-c3ccc(Cl)cc3)ccc2c1 (configuration not stated)	aSyn UTR act -93.8
CCOc1ccc2nc(NC(=O)NC3CCCCC3)sc2c1	aSyn UTR act -71.8
CCc1ccc(-c2cc(-c3n[nH]c(=S)n3CC)c3ccccc3n2)cc1	aSyn UTR act -69
O=C(Nc1ccc(NC(=O)C23CC4CC(CC(C4)C2)C3)cn1)c1ccco1	aSyn UTR act -144
CSc1cccc(NC(=S)N2CCC(c3ccccc3)C2)c1 (configuration not stated)	aSyn UTR act -76.1
CCSc1nnc(NC(=O)c2ccc(Br)s2)s1	aSyn UTR act -89
Cc1ccc(S(=O)(=O)C2(C(=O)Nc3ccc(C(C)C)cc3)CC2)cc1	aSyn UTR act -77
COc1cc(C(=O)Nc2nc3ccccc3s2)ccc1OCc1c(C)noc1C	aSyn UTR act -110
O=C(CSCC(=O)N1CCCCC1)Nc1nc(-c2ccc(Cl)s2)cs1	aSyn UTR act -118
O=C(Nc1ncc([N+](=O)[O-])s1)c1ccco1	aSyn UTR act -98.1

Screens: PubChem BioAssay, Broad Institute
